According to PubChem BioAssay:
Unmarked numbers belong to inactive results. This is one part of the list. Activity calls are given as the source filed them.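 Rule for the calls, unless noted: active = inhibition above a cutoff equal to the mean inhibition of all tested compounds plus 3 SD (cut at about 30% in these data); inactive = the rest.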

Columns and labels:
[1] = biological target: Bcl-2-like protein 1 (Homo sapiens) (UniProt Q07817); experiment: Bcl-xL inhibitors blocking Bim BH3 binding, confirmation, counter-screen for MCL1 inhibitor project, biochemical, fluorescence polarization (AID 2166); details: GST-Bcl-xL / FITC-Bim BH3 peptide FP binding; at 10.9 µM; active compounds read high
[2] = biological target: Induced myeloid leukemia cell differentiation protein Mcl-1 (Homo sapiens) (UniProt Q07820); experiment: inhibitors of MCL1 binding to BIM-BH3, confirmation, biochemical, fluorescence polarization, triplicate (AID 2168;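 active = inhibition above the average of all tested compounds plus 3 SD, cut at about 40% in these data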;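 note: 0% = DMSO wells and 100% = unlabeled Bim-BH3 control peptide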); details: GST-MCL1 / FITC-Bim-BH3 fluorescence polarization; at 10.9 µM; active compounds read high
[3] = biological target: Glutathione S-transferase omega-1 (Homo sapiens) (UniProt P78417); experiment: GSTO1 inhibitor hit confirmation, counter-screen for RBBP9 inhibitor project, biochemical, fluorescence polarization, triplicate (AID 2176;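 active = inhibition above the primary screen's cutoff, its mean inhibition plus 3 SD, cut at about 35% in these data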;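 note: loss of polarization as inhibitors block binding of rhodamine sulfonate ester activity probe; 0% = GSTO1 with DMSO and 100% = wells lacking GSTO1 enzyme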); details: recombinant GSTO1, probe fluorescence polarization; at 5.96 µM; active compounds read high
[4] = biological target: Insulin-degrading enzyme (Homo sapiens) (UniProt P14735); experiment: human IDE inhibitors in live cells, confirmation, fluorescence polarization, HEK cells, FAbetaB substrate (AID 435028;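 active = mean inhibition across triplicate wells above the cutoff set by the earlier primary insulin-degrading enzyme screen, cut at about 16% in these data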;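 note: 0% = DMSO wells and 100% = 60 µM reference IDE inhibitor Ii1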); details: FAbetaB cleavage, at 5.59 µM, active compounds read high
[5] = cytotoxicity in HEK cells, cytotoxicity control for IDE inhibitor project, cell-based, luminescence (AID 449730; in the data active = inhibition above about 22%;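 note: 0% = vehicle wells and 100% = reference cytotoxic drug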); details: HEK293 cytotoxicity, ATP luminescence; at 5.59 µM; active compounds read high
[6] = biological target: Protein-arginine deiminase type-4 (Homo sapiens) (UniProt Q9UM07); experiment: human PAD4 inhibitors, confirmation, biochemical, fluorescence polarization (AID 488796;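 active = mean inhibition across replicates above the hit cutoff set by the earlier primary screen, cut at about 15% in these data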;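 note: inhibitors block active-site labeling by the probe so polarization falls; 0% = PAD4 with probe and DMSO and 100% = probe without PAD4 enzyme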); details: recombinant PAD4, RCA probe fluorescence polarization; at 6.36 µM; active compounds read high
[7] = biological target: Serine protease HTRA1 (Homo sapiens) (UniProt Q92743); experiment: HTRA1 protease inhibitors, retest, confirmation, biochemical, fluorescence polarization (AID 540248;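 active = mean inhibition over three repeats above a set limit taken from the earlier primary screen, cut at about 37% in these data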;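 note: 0% = HTRA1 with DMSO and 100% = wells lacking HTRA1; inhibitors block probe binding so polarization drops and inhibition rises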); details: recombinant HTRA1, FP-rhodamine activity-based probe, at 5.96 µM, active compounds read high
[8] = biological target: Nuclear receptor coactivator 3 (Homo sapiens) (UniProt Q9Y6Q9); experiment: SRC3 coactivator transcriptional activity inhibitors, confirmation, cell-based, luminescence, quadruplicate (AID 588792;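 active = mean inhibition over 43.08%, the solvent-only control mean plus 3 SD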;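 note: 0% = DMSO treated cells and 100% = gossypol at 36 µM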); details: HEK293 GAL4-SRC3 luciferase reporter, at 3.6 µM, active compounds read high
[9] = tested on: transactivating tegument protein VP16 (Human herpesvirus 1), Gal4-VP16 luciferase reporter; experiment: VP16 transactivation inhibitors, counter-screen for SRC3 inhibitor project, cell-based, luminescence, high throughput (AID 588794; in the data active = inhibition above about 30%); details: mammalian cells, VP16-driven luciferase reporter luminescence; at 3.6 µM; active compounds read high
[10] = biological target: Nuclear receptor coactivator 1 (Homo sapiens) (UniProt Q15788); experiment: SRC1 coactivator transcriptional activity inhibitors, confirmation, cell-based, luminescence, quadruplicate (AID 588820;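 active = mean inhibition above 46.68%, the untreated control wells mean plus 3 SD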;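 note: 0% = DMSO wells and 100% = gossypol 36 µM treated wells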); details: HEK293 GAL4-SRC1 luciferase reporter, at 3.6 µM, active compounds read high
[11] = VP16 transactivation inhibitors, counter-screen for SRC1 inhibitor project, cell-based, luminescence, high throughput (AID 588824; in the data active = inhibition above about 25%); details: cell-based VP16 transactivation luciferase luminescence; at 3.6 µM; active compounds read high
[12] = compounds interfering with TAMRA-BSA probe, counter-screen for TCR-CD3 interaction inhibitor project, biochemical, fluorescence, TAMRA-labeled BSA (AID 652035; in the data active = inhibition above about 23%;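 note: 0% = buffer low control and 100% = reference high control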); details: TAMRA-labeled BSA probe fluorescence counterscreen; at 9.4 µM; active compounds read high
[13] = tested on: T-cell receptor (TCR)-CD3 interaction, human; experiment: TCR-CD3 interaction inhibitors, retest, confirmation, biochemical, fluorescence, TAMRA-labeled TCR probe (AID 652036; in the data active = inhibition above about 19%); details: TAMRA-labeled TCR probe fluorescence binding assay; at 9.4 µM; active compounds read high
[14] = biological target: (Lyso)-N-acylphosphatidylethanolamine lipase (Mus musculus) (UniProt Q8VD66); experiment: ABHD4 inhibitors, retest, confirmation, biochemical, fluorescence polarization, mouse (AID 720658;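 active = mean inhibition across replicates above the hit cutoff set in the primary screen, cut at about 30% in these data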;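 note: 0% = wild-type ABHD4 with DMSO and 100% = catalytically dead S159A mutant with DMSO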); details: purified mABHD4, FP-Rh probe fluorescence polarization; at 8.92 µM; active compounds read high
[15] = biological target: Nuclear receptor subfamily 5 group A member 2 (Homo sapiens) (UniProt O00482); experiment: LRH-1 (NR5A2) inverse agonists, retest, confirmation, cell-based, luminescence (AID 651613; in the data active = inhibition above about 42%;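 note: HEK293T cells co-transfected with LRH-1 and StAR promoter luciferase reporter; 0% = vehicle wells and 100% = parental cells lacking receptor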); details: cell-based LRH-1 luciferase reporter, inverse agonism; at 3.6 µM; active compounds read high
[16] = biological target: Steroidogenic factor 1 (Homo sapiens) (UniProt Q13285); experiment: SF1 (NR5A1) inverse agonists, counter-screen for LRH-1 inverse agonist project, cell-based, luminescence, high throughput (AID 651614; in the data active = inhibition above about 44%;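 note: cells cotransfected with StAR promoter reporter and SF1 expression vector; 0% = vehicle on cells with receptor and 100% = vehicle on cells lacking receptor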); details: cell-based SF1 luciferase reporter, at 3.6 µM, active compounds read high
[17] = biological target: Protein phosphatase methylesterase 1 (Homo sapiens) (UniProt Q9Y570); experiment: PME-1 inhibitor activity retest, confirmation, biochemical, fluorescence polarization, FP-Rh probe, triplicate (AID 2171;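 active = inhibition above the hit cutoff set in the earlier primary screen, cut at about 27% in these data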;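 note: 0% = enzyme with DMSO and 100% = wells lacking PME-1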); details: recombinant PME-1, FP-Rh probe fluorescence polarization; at 5.9 µM; active compounds read high
Chain of Protein phosphatase methylesterase 1 (Homo sapiens) (Q9Y570 whole entry, looked up): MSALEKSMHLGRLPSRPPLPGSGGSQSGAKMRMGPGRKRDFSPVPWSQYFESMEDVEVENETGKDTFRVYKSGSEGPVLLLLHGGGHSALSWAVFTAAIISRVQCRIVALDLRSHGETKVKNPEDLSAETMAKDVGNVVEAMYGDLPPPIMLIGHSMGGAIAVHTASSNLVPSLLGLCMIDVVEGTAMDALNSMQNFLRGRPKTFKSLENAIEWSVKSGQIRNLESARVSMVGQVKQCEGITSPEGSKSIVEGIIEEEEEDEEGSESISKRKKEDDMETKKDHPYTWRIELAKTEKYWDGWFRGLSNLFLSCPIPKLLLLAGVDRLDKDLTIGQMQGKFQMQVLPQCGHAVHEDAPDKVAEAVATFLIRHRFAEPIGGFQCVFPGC

Chain of Bcl-2-like protein 1 (Homo sapiens) (Q07817 whole entry, looked up): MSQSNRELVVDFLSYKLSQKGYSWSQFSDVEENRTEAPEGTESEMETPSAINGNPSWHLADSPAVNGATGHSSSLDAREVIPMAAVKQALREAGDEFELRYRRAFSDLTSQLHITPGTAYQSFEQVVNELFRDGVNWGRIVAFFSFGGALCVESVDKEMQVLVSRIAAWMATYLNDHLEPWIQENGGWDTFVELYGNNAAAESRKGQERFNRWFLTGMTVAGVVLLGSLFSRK
Chain of Induced myeloid leukemia cell differentiation protein Mcl-1 (Homo sapiens) (Q07820 whole entry, looked up): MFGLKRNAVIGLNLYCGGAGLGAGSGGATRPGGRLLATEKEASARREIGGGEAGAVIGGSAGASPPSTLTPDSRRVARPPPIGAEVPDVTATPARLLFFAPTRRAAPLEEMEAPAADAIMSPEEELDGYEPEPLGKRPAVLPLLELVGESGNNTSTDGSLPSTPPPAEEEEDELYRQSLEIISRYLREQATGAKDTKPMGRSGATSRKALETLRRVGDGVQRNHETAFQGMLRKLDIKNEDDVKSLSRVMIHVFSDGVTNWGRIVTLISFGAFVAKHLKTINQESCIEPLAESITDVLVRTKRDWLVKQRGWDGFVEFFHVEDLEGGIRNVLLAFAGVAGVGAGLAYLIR
Chain of Glutathione S-transferase omega-1 (Homo sapiens) (P78417 whole entry, looked up): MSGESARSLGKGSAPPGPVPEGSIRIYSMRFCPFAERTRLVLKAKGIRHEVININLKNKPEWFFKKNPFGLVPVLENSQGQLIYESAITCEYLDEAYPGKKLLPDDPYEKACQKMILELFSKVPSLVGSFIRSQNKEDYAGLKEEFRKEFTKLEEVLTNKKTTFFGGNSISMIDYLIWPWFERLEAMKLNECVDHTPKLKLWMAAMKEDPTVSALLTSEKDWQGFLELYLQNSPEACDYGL
Chain of Protein-arginine deiminase type-4 (Homo sapiens) (Q9UM07 whole entry, looked up): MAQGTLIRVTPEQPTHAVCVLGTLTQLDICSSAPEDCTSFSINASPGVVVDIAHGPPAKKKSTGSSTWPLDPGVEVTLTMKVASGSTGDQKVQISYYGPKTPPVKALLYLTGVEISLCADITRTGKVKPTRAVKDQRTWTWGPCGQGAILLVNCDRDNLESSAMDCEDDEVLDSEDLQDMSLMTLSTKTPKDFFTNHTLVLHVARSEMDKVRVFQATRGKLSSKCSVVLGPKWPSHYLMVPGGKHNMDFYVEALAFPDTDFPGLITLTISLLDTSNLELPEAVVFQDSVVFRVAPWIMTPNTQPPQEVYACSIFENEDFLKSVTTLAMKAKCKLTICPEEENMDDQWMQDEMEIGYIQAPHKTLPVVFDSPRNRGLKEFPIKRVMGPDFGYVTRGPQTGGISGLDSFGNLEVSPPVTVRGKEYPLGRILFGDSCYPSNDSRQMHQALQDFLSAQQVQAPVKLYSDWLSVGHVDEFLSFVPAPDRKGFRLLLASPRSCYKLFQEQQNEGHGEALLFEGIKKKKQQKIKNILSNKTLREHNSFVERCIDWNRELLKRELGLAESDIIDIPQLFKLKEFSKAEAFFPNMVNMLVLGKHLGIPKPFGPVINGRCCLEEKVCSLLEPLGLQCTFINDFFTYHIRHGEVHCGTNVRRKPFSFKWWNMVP
Chain of Nuclear receptor coactivator 1 (Homo sapiens) (Q15788 whole entry, looked up, the tested form may be a part): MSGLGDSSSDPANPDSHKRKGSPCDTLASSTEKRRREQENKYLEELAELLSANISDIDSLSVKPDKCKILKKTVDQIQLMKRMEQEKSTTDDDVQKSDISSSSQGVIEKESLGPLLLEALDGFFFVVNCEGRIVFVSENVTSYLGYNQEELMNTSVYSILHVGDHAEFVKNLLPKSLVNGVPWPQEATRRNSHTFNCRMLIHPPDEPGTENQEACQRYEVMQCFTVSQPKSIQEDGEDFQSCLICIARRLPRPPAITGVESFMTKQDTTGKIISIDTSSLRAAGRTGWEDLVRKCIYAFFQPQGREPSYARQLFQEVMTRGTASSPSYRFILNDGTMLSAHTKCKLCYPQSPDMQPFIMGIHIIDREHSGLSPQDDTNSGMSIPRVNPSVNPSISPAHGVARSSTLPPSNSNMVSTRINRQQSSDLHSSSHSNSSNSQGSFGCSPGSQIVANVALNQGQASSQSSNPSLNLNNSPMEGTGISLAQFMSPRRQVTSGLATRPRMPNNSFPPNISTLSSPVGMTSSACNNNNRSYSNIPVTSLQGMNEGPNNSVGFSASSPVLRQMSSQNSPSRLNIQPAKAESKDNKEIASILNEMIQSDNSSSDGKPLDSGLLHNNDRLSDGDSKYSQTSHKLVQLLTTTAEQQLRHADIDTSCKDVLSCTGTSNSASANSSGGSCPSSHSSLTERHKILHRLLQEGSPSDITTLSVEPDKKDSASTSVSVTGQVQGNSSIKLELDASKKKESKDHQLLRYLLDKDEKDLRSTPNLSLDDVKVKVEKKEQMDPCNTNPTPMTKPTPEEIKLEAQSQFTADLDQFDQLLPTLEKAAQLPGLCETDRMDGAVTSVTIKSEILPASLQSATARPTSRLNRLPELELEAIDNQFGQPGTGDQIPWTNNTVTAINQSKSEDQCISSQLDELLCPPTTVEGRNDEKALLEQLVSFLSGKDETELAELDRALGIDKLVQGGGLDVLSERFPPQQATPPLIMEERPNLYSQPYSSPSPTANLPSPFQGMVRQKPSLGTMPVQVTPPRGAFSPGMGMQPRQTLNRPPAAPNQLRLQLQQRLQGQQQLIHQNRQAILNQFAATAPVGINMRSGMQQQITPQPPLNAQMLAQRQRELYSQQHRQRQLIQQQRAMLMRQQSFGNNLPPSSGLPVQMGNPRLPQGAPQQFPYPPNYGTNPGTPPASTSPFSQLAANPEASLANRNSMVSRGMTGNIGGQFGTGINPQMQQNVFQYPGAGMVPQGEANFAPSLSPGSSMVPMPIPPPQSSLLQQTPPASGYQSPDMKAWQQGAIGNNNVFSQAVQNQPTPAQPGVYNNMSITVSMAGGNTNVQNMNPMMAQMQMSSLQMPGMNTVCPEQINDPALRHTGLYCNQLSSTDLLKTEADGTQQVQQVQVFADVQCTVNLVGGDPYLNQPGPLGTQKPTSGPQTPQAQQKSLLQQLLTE
Chain of (Lyso)-N-acylphosphatidylethanolamine lipase (Mus musculus) (Q8VD66 whole entry, looked up): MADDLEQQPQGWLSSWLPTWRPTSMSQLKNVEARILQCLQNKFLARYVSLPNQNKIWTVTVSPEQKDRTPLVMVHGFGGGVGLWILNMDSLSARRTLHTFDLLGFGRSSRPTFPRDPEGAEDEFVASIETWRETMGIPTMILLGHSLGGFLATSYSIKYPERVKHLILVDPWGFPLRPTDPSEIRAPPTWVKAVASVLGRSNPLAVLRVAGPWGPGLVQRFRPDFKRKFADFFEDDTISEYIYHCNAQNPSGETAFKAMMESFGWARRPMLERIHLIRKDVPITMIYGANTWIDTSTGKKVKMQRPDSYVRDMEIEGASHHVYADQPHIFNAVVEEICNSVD
Chain of Nuclear receptor subfamily 5 group A member 2 (Homo sapiens) (O00482 whole entry, looked up): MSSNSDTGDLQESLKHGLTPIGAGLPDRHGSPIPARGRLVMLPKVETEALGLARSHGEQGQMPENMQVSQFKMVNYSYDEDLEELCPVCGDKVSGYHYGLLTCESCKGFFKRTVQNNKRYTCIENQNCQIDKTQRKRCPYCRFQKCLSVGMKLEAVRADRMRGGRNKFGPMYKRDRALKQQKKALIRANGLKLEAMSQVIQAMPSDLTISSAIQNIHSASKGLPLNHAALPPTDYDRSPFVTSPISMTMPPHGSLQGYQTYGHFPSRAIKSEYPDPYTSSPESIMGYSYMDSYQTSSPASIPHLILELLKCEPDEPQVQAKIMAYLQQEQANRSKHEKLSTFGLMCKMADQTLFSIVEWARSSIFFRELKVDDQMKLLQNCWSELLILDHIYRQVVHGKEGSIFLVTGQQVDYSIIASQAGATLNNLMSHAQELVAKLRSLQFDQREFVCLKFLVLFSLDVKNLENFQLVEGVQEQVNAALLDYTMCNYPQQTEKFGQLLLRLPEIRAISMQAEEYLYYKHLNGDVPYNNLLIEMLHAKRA
Chain of Steroidogenic factor 1 (Homo sapiens) (Q13285 whole entry, looked up): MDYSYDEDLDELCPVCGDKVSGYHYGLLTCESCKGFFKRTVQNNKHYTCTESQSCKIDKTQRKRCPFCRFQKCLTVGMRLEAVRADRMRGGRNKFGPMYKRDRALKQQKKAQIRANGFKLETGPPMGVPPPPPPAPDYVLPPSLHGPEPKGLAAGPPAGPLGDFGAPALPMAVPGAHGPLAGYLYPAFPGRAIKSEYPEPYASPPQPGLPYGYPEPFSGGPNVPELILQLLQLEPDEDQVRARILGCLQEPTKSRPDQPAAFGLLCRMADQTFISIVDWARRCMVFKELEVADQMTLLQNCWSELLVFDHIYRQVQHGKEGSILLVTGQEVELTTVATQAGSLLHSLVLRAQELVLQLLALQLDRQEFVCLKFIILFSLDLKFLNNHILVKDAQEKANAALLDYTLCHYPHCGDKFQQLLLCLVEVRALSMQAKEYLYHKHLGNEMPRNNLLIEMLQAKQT

## COC(=O)c1cc(OCC(=O)NC2CCCc3ccccc32)cc(C(=O)OC)c1 (stereo unspecified)
[1]
  inhibition: 16.3%
[2]
  inhibition: 28.4%

## O=S(=O)([N-]c1nc2ccccc2nc1-[n+]1ccc(Cc2ccccc2)cc1)c1ccc(Br)s1
[1]
  inhibition: 33.4% (active)
[2]
  inhibition: 33.7%

## Cc1ccc(NC(=O)c2cc(-c3ccc(C)o3)nc3ccccc23)nc1
[1]
  inhibition: 12.4%
[2]
  inhibition: 41.7% (active)

## COC/C=C/C1=CC2=CC(=O)C(C)(OC(=O)CCC(=O)OC)C(=O)C2=CO1 (stereo unspecified)
[1]
  inhibition: 43.5% (active)
[2]
  inhibition: 59.1% (active)

## O=c1[nH]c2ccccc2n2c(-c3ccccc3)nnc12
[1]
  inhibition: 36.7% (active)
[2]
  inhibition: 34.5%
[3]
  inhibition: 23.1%

## COC(=O)C[n+]1cccc2ccccc21
[1]
  inhibition: 142% (active)
[2]
  inhibition: 173% (active)

## CC/C(C)=N/Nc1nc2sc3c(c2c(=O)[nH]1)CC(C)(C)OC3
[1]
  inhibition: 34.7% (active)
[2]
  inhibition: 53.8% (active)

## Cc1nnc(NC(=O)/C=C/c2ccco2)s1
[1]
  inhibition: 11.6%
[2]
  inhibition: 16.8%

## C=CCOc1cccc(C2C(C(=O)c3ccc(C)o3)=C(O)C(=O)N2c2nnc(C)s2)c1 (stereo unspecified)
[1]
  inhibition: 70.1% (active)
[2]
  inhibition: 80.5% (active)
[4]
  inhibition: 6.36%
[5]
  inhibition: 5.97%

## Cc1ccc(/C=C(\C#N)C(=O)Nc2cccc3ncccc23)o1
[1]
  inhibition: 23.1%
[2]
  inhibition: 43.1% (active)

## COCCn1c(N)c(NCc2ccccc2)c(=O)[nH]c1=O
[1]
  inhibition: 37.1% (active)
[2]
  inhibition: 62.8% (active)

## O=C(COC(=O)Cn1cnc2ccccc21)Nc1cccc2c1C(=O)c1ccccc1C2=O
[1]
  inhibition: 88.4% (active)
[2]
  inhibition: 73.3% (active)

## CN1c2ccc(C=O)c3c(C=O)ccc(c23)N(C)C1(C)C
[1]
  inhibition: 126% (active)
[2]
  inhibition: 151% (active)
[3]
  inhibition: 63.5% (active)
[6]
  inhibition: 18.5% (active)
[7]
  inhibition: 46.9% (active)
[8]
  inhibition: 27.9%
[9]
  inhibition: 9.96%
[10]
  inhibition: 13.7%
[11]
  inhibition: 16.3%
[12]
  inhibition: 15.3%
[13]
  inhibition: 10.7%
[14]
  inhibition: 20.4%

## CCCn1c(C2CCCN2c2nc(-c3ccc(C)cc3)cs2)nc2cc(Cl)c(N3CCCCC3)cc21 (stereo unspecified)
[1]
  inhibition: 4.86%
[2]
  inhibition: 15.1%

## COCCN(CCOC)c1nc(N)c2c(N)nc3c(c2c1C#N)CC(=O)N3Cc1ccc(Cl)cc1
[1]
  inhibition: 9.48%
[2]
  inhibition: 4.93%

## COc1ccc2[nH]c(C)c(CCN(Cc3cccs3)C(=S)Nc3ccccc3OC)c2c1
[1]
  inhibition: 14.6%
[2]
  inhibition: 12.4%

## O=c1[nH]c(=S)[nH]c2[nH]c(=S)[nH]c12
[1]
  inhibition: 42.2% (active)
[2]
  inhibition: 98.7% (active)

## O=C(COC(=O)c1ccccc1C(=O)N1CCN(c2ccccc2)CC1)NCc1ccccc1
[1]
  inhibition: 22.1%
[2]
  inhibition: 16.5%

## C1=C(N2CCOCC2)/C(=C/c2nc3ccccc3[nH]2)CC1
[1]
  inhibition: 55.3% (active)
[2]
  inhibition: 63% (active)

## Fc1ccc(CNc2nc3ccccc3n3nnnc23)cc1
[1]
  inhibition: 36.6% (active)
[2]
  inhibition: 41.3% (active)

## Brc1ccc(C2=CC(c3ccco3)n3ncnc3N2)cc1 (stereo unspecified)
[1]
  inhibition: 52.9% (active)
[2]
  inhibition: 75.9% (active)

## CC[C@]1(O)C[C@@H]2CN(CCc3c([nH]c4ccccc34)[C@@](C(=O)OC)(c3cc4c(cc3OC)N(C)[C@H]3[C@@](O)(C(=O)OC)[C@H](OC(C)=O)[C@]5(CC)C=CCN6CC[C@]43[C@@H]65)C2)C1
[1]
  inhibition: 27.1%
[2]
  inhibition: 35.2%
[15]
  inhibition: 42.5% (active)
[16]
  inhibition: 61.2% (active)

## Cc1cccc(C)c1NS(=O)(=O)c1ccc(NC(=O)c2ccc(Cl)c([N+](=O)[O-])c2)cc1
[17]
  inhibition: -96.3%

## CN(C)S(=O)(=O)c1cccc(NC(=O)c2cc([N+](=O)[O-])ccc2N2CCCCC2)c1
[17]
  inhibition: 43.2% (active)

## O=C1/C(=C/Nc2ccc3c(c2)OCO3)CCc2ccccc21
[17]
  inhibition: 19.5%

## COc1ccc2nc(-n3c(O)c(C4=c5ccccc5=NC4=O)[nH]c3=S)sc2c1
[17]
  inhibition: 45.8% (active)

## Cc1ccc(O)c(C(=O)c2cc(C#N)c(=O)n(-c3nccs3)c2)c1
[17]
  inhibition: -1.15%

## CSc1nsc(/C=C/Nc2ccc(O)cc2C)c1C#N
[17]
  inhibition: -1.46%

## Cn1c(=O)c(Nc2ccc(Cl)cc2)c2c3c(cccc31)C(=O)c1ccccc1-2
[17]
  inhibition: 62.5% (active)
